For 18 sequences, binding signal results are on record in article PMC7862700, “An all-to-all approach to the identification of sequence-specific readers for epigenetic DNA modifications on cytosine”.

Holding throughout (assay): DAPPL (digital affinity profiling via proximity ligation, sequencing); 10 mM Tris-HCl pH 7.5, 50 mM NaCl, 1 mM DTT, 4% glycerol, room temperature, 30 min; GST-TFs on glutathione beads, 16-mer random dsDNA library, 0.1% formaldehyde crosslink after washing; high values mean tight binding
Common to all, as to details: protein: recombinant; tags: N-terminal GST; dsDNA, one strand shown

One test has as its target T1, ELK3 (Homo sapiens, UniProt P41970 1-407).
T1 sequence: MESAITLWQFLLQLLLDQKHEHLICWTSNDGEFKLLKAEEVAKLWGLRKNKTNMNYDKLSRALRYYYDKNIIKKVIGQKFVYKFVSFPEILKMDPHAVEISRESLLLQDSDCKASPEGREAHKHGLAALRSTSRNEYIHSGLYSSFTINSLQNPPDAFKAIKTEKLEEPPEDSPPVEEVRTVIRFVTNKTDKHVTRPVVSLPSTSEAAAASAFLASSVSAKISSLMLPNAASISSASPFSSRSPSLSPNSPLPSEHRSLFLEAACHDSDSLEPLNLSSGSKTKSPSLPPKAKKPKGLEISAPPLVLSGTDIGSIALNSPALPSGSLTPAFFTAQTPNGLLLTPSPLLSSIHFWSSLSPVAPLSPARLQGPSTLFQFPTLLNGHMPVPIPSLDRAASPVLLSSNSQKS
The method in brief: (§1)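 Human transcription factors fused to GST were expressed in yeast, captured on glutathione beads, given DNA barcodes and pooled with a GST-only negative control. Pools were incubated with 200 nmole of a 16-mer random double-stranded DNA library in Tris/NaCl/DTT/glycerol buffer at room temperature for 30 min. They were then washed, crosslinked with 0.1% formaldehyde, proximity-ligated (BsaI/T4 ligase, 1 h, 37 °C), PCR-amplified and sequenced on an Illumina NextSeq500. Binding signal is each 6-mer's read frequency for a factor divided by its frequency for the GST control.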

For a further test, the target named is T2, ELK4 (Homo sapiens, UniProt P28324-2 1-405).
T2 sequence: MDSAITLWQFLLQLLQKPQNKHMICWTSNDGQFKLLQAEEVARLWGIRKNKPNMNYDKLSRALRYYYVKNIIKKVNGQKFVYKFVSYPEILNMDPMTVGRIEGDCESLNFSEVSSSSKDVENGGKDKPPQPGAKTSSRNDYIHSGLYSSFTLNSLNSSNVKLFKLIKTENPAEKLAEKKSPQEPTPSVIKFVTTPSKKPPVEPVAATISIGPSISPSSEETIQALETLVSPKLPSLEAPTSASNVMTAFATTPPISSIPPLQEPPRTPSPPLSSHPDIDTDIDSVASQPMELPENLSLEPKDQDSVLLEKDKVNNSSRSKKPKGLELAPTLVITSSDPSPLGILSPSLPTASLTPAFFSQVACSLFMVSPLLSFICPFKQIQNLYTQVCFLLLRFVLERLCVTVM
The method in brief: as §1

The target in the next test is T3, ELF3 (Homo sapiens, UniProt P78545 1-371).
T3 sequence: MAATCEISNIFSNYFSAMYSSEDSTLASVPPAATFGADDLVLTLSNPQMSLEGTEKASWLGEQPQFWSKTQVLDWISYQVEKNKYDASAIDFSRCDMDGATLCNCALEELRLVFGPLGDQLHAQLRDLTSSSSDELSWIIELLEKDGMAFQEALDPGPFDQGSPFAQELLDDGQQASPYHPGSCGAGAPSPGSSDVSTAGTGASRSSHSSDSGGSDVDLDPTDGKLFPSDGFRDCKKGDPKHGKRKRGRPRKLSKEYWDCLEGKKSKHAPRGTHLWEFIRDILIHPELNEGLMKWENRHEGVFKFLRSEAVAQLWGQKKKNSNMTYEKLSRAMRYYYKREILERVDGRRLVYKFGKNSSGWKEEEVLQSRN
The method in brief:
as §1

A further test concerns the target T4, ETV7 (Homo sapiens, UniProt Q9Y603 1-341).
T4 sequence: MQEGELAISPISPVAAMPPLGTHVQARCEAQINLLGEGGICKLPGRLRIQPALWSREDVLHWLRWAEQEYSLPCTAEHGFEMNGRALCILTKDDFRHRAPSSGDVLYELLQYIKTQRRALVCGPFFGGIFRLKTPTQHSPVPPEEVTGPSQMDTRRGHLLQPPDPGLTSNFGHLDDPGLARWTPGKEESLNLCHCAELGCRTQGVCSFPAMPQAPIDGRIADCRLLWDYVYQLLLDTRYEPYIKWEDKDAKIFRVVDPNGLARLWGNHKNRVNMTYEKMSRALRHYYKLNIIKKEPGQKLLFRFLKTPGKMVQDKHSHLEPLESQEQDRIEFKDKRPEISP
The gist of the method:
as §1

The target in the next test is T5, ETV2 (Homo sapiens, UniProt O00321 1-342).
T5 sequence: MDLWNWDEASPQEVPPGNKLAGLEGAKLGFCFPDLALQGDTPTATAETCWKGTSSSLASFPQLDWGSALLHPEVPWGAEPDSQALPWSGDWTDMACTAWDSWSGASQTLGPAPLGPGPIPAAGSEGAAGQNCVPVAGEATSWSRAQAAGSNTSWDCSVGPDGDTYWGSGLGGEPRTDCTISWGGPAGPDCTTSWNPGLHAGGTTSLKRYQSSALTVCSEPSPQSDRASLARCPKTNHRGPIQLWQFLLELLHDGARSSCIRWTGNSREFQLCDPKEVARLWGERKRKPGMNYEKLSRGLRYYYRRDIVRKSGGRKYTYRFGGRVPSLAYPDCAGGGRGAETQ
The gist of the method: as §1

The target in a further test is CRX (Homo sapiens, UniProt O43186 1-299). The method in brief: as §1
CRX, sequence (O43186 whole entry): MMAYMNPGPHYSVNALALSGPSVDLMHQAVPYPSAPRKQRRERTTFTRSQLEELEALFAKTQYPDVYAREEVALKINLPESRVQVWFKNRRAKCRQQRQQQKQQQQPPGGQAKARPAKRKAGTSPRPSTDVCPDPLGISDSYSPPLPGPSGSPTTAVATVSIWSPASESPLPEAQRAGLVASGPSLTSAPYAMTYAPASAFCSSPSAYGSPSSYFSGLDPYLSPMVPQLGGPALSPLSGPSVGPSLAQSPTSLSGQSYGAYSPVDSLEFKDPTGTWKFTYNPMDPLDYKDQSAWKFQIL

GCCCAC: the binding signal with ELK3 is 1.03 fold enrichment (6-mer frequency, TF over GST control); with ELK4 it was 1 fold enrichment (6-mer frequency, TF over GST control); in the test with ELF3, 1.03 fold enrichment (6-mer frequency, TF over GST control).

In the case of CCATGC, the binding signal with ELK3 is 1.04 fold enrichment (6-mer frequency, TF over GST control); with ELK4, 1.13 fold enrichment (6-mer frequency, TF over GST control); with ELF3, 1.18 fold enrichment (6-mer frequency, TF over GST control); in the test with ETV7, 1.1 fold enrichment (6-mer frequency, TF over GST control).

As to TTGGTC, the binding signal in the test with ELK3 was 1.11 fold enrichment (6-mer frequency, TF over GST control); in the test with ELK4, 1.15 fold enrichment (6-mer frequency, TF over GST control); with ETV7 it was 1.18 fold enrichment (6-mer frequency, TF over GST control).

Turning to CATCCA, the binding signal in the test with ELK4 is 1.07 fold enrichment (6-mer frequency, TF over GST control).

As for GGGTTC, the binding signal with ELK4 was 1 fold enrichment (6-mer frequency, TF over GST control); with ELF3, 1.02 fold enrichment (6-mer frequency, TF over GST control).

Turning to AAAGCG, the binding signal in the test with ELK3 was 1.08 fold enrichment (6-mer frequency, TF over GST control); with ELK4 it was 1.25 fold enrichment (6-mer frequency, TF over GST control); in the test with ETV2, 1.06 fold enrichment (6-mer frequency, TF over GST control); with ELF3, 1.14 fold enrichment (6-mer frequency, TF over GST control); with CRX it was 1.14 fold enrichment (6-mer frequency, TF over GST control); in the test with ETV7 it was 1.11 fold enrichment (6-mer frequency, TF over GST control).

As for CCACAC, the binding signal with ELK3 is 1.11 fold enrichment (6-mer frequency, TF over GST control); in the test with ELK4 it was 1.04 fold enrichment (6-mer frequency, TF over GST control).

In the case of TCAACA, the binding signal with ELK3 was 1.06 fold enrichment (6-mer frequency, TF over GST control); with ELK4 it was 1.03 fold enrichment (6-mer frequency, TF over GST control); in the test with ELF3, 1.12 fold enrichment (6-mer frequency, TF over GST control).

On to GCTGCC, for which the binding signal was 1.05 fold enrichment (6-mer frequency, TF over GST control) in the test with ELK3; 1.2 fold enrichment (6-mer frequency, TF over GST control) with ELK4; 1.04 fold enrichment (6-mer frequency, TF over GST control) in the test with ETV7.

Regarding ATGCCG, the binding signal with ELK3 is 1.07 fold enrichment (6-mer frequency, TF over GST control); with ELK4 it was 1.15 fold enrichment (6-mer frequency, TF over GST control).

Regarding GTTGAT, the binding signal with ELK4 was 1.17 fold enrichment (6-mer frequency, TF over GST control); with CRX it was 1.1 fold enrichment (6-mer frequency, TF over GST control).

Consider GCCCCA, for which the binding signal in the test with ELK3 was 1.1 fold enrichment (6-mer frequency, TF over GST control); with ELK4, 1.06 fold enrichment (6-mer frequency, TF over GST control).

With CATCGC, the binding signal with ELK3 is 1.23 fold enrichment (6-mer frequency, TF over GST control); in the test with ELK4 it was 1.14 fold enrichment (6-mer frequency, TF over GST control); in the test with ETV7 it was 1.11 fold enrichment (6-mer frequency, TF over GST control).

As for TGGACC, the binding signal was 1.03 fold enrichment (6-mer frequency, TF over GST control) with ELK4; 1.19 fold enrichment (6-mer frequency, TF over GST control) in the test with ELF3; 1.03 fold enrichment (6-mer frequency, TF over GST control) with ETV7.

As for CGGCCT, the binding signal with ELK3 was 1.13 fold enrichment (6-mer frequency, TF over GST control); in the test with ELK4, 1.13 fold enrichment (6-mer frequency, TF over GST control); with ELF3, 1.03 fold enrichment (6-mer frequency, TF over GST control); with ETV7, 1.23 fold enrichment (6-mer frequency, TF over GST control).

On to CCGCTG, for which the binding signal with ELK4 is 1.2 fold enrichment (6-mer frequency, TF over GST control); with ELF3, 1.01 fold enrichment (6-mer frequency, TF over GST control); in the test with ETV7, 1.16 fold enrichment (6-mer frequency, TF over GST control).

Turning to AAGGGT, the binding signal with ELK4 was 1.15 fold enrichment (6-mer frequency, TF over GST control); with ETV7 it was 1.1 fold enrichment (6-mer frequency, TF over GST control).

For the sequence CCGATG, the binding signal in the test with ELK4 is 1.07 fold enrichment (6-mer frequency, TF over GST control); in the test with ELF3 it was 1.11 fold enrichment (6-mer frequency, TF over GST control); with ETV7 it was 1.1 fold enrichment (6-mer frequency, TF over GST control).
